FBW7 activator: FBW7 E3 ligase activators, primary screen, biochemical, AlphaScreen, human; F-box/WD repeat-containing protein 7 (Homo sapiens), Q969H0; AlphaScreen FBW7–phospho-cyclin E peptide binding, activator screen; normalized activity (activation), % at 26.1 µM; actives 0.13% (n = 650,000); in the data active means normalized activity above about 1.9%;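 further: purified mutant Fbw7 with reduced substrate affinity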
TEAD-YAP block: TEAD-YAP interaction inhibition, primary screen, TEAD-YAP interaction inhibitor project, luminescence, HEK-TIYL cells; TEAD-Gal4/YAP UAS-luciferase luminescence; actives 1.4% (n = 640,000); AID 1259422, 2018; inhibition, % at 9.12 µM; in the data active means inhibition above about 32%
GPR151 activ: activators of human GPR151, primary screen, cell-based, PathHunter beta-arrestin, luminescence; activation, % at 11.2 µM; AID 1508602, 2020; actives 1% (n = 650,000); G-protein coupled receptor 151 (Homo sapiens), Q8TDV0; PathHunter beta-arrestin GPR151 cells; in the data active means activation above about 4.9%
MITF primary: MITF inhibitors, primary screen, biochemical, AlphaScreen, human | AlphaScreen MITF homodimerization, bead proximity signal | inhibition, % at 2.6 µM | actives 0.91% (n = 650,000); in the data active means inhibition above about 50%
MITF inh conf: MITF inhibitors, retest of hits, confirmation, biochemical, AlphaScreen, triplicate. shares compounds with MITF primary. AlphaScreen MITF homodimerization, biotin/His-MITF beads. inhibition, % at 2.6 µM. actives 16% (n = 4,700);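 active means inhibition above a cutoff derived from the DMSO control wells, cut at about 28% in these data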;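 further: inhibitors lower the bead chemiluminescence by keeping MITF from dimerizing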
AS interf DR: AlphaScreen optical interference compounds, dose response, counter-screen, biochemical, HTS; AID 1259373, 2018; actives 6% (n = 480); AlphaScreen optical interference counterscreen, cell-free; IC50, µM; shares compounds with MITF primary; call rule not given here
AS interf ctr: AlphaScreen optical interference compounds, counter-screen for MITF inhibitor project, biochemical, triplicate; actives 7.6% (n = 4,700); shares compounds with MITF primary; LysRS AlphaScreen counterscreen, signal interference; inhibition, % at 2.6 µM;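 active means inhibition above a cutoff derived from the DMSO control wells, cut at about 30% in these data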
Each line names hits and unclear results; the compound was inactive in the other large screens (follow-up assays come after a bar, where shown). Only some compounds are listed: those with a hit (about 3.5% of all), similar ones and a draw of the others.

CCOc1ccccc1C(=O)N/N=C/c1cccnc1	none
COC(=O)c1ccc(CN2CCC(Cn3cnc4ccccc43)CC2)cc1	MITF primary 82 | MITF inh conf inactive | AS interf ctr inactive
O=C(c1ccccc1[N+](=O)[O-])n1cnc2ccccc21	MITF primary 56.0 | MITF inh conf inactive | AS interf ctr inactive
CC(C)(C)c1ccc(C2=N/C(=C\c3ccc(Br)o3)C(=O)O2)cc1	none
COc1ccc(CN2CCN(Cc3ccccc3C(F)(F)F)CC2)c(OC)c1	MITF primary 77.6 | MITF inh conf inactive | AS interf ctr inactive
COc1cccc(CN2CCN(C3CCCCCC3)CC2)c1	MITF primary 58 | MITF inh conf inactive | AS interf ctr inactive
CCOC(=O)c1ccc(NC(=O)NCc2noc3ccccc23)cc1	none
COc1cc(C2CC(=O)c3c(ccc4ccccc34)N2)ccc1OCc1ccccc1 (configuration not stated)	none
COc1ccc(C(=O)NNC(=O)COc2ccc3ccccc3c2)cc1OC	none
CN(C)c1ccc(C(=O)n2nnc3ccccc32)cc1	MITF primary 61 | MITF inh conf inactive | AS interf ctr inactive
Cc1ccc(/C=N/NC(=O)COc2ccc(Cl)cc2[N+](=O)[O-])s1	none
O=[N+]([O-])c1cccc(S(=O)(=O)NCc2ccco2)c1	none
CCOC(=O)N1CCN(C(=O)C2CCN(Cc3ccc(Cl)cc3)CC2)CC1	MITF primary 54 | MITF inh conf inactive | AS interf ctr inactive
CC1(c2ccc(Cl)cc2)C(=O)Nc2cc(F)ccc21 (configuration not stated)	none
Cc1cccc(CN2CCc3c(nc(C)[nH]c3=O)C2)n1	none
CC(C)=CCC/C(C)=C\CNCc1ccco1	none
CC(=O)Oc1ccccc1N1C(=O)c2ccc(Oc3cccc(N)c3)cc2C1=O	MITF primary 54 | MITF inh conf 70 | AS interf DR inactive | AS interf ctr inactive
CN1C(=O)C(O)(CC(=O)c2ccc(F)cc2)c2ccccc21 (configuration not stated)	none
COc1ccccc1NC1=C(Cl)C(=O)N(c2ccc(C)cc2)C1=O	none
Clc1ccccc1CN1CCN(C2C3CC4CC(C3)CC2C4)CC1 (configuration not stated)	MITF primary 74.8 | MITF inh conf inactive | AS interf ctr inactive
COc1ccc(CN2CCN(Cc3ccc(C)cc3)CC2)c(OC)c1	MITF primary 79 | MITF inh conf inactive | AS interf ctr inactive
CCn1c2ccccc2c2cc(CN3CCN(Cc4ccc(SC)cc4)CC3)ccc21	MITF primary 62.8 | MITF inh conf inactive | AS interf ctr inactive
Cn1c(-c2cccc([N+](=O)[O-])c2)cnc1NCc1cccc(F)c1	MITF primary 52.4 | MITF inh conf inactive | AS interf ctr inactive
CN1C(=O)/C(=C/c2ccccc2Cl)SC1=S	none
CCN(c1ccccc1)c1c([N+](=O)[O-])ccc2nonc12	MITF primary 66.0 | MITF inh conf 59.4 | AS interf ctr 54.5
NC1=NC(=O)/C(=C\c2cc([N+](=O)[O-])ccc2O)S1	none
CCCN(CCC)C(=O)c1c(NC(C)=O)sc2c1CCCCC2	MITF primary 65.0 | MITF inh conf 63.0 | AS interf ctr 38.0
Cc1cc(C)n(C(=O)CSc2ccccc2)n1	none
OCC1CCCN1c1cc(Nc2ccccc2)ncn1 (configuration not stated)	none
COc1ccc(N=Cc2c(O)n(-c3ccc(OC)cc3)c(=O)c3ccccc23)cc1	none
O=C(O)CCC(NCc1ccco1)C(=O)O (configuration not stated)	MITF primary 62.3 | MITF inh conf 55.7 | AS interf DR inactive | AS interf ctr inactive
Clc1ccc(SCCOCCN2CCNCC2)cc1	MITF primary 59 | MITF inh conf inactive | AS interf ctr inactive
CC(C)c1ccc(C2CC(c3cccc(Cl)c3)n3nnnc3N2)cc1 (configuration not stated)	none

From PubChem BioAssay
